Assay results taken from PubChem BioAssay AID1159580 (chemical genetic matrix, 2015).
Screen size: about 5,500 compounds; about 2,000 (36%) were called active. Roughly 18% stayed inconclusive and do not appear here. No stated cut-off is given here; in the data, active means normalized growth mostly below about 0.91 (no sharp cut-off); inconclusive means no clear call, values can overlap the other calls; inactive means mostly above about 0.92. Some of the results follow.

Assay: chemical genetic growth profiling, strain panel (AID 1159580);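 further: tested at 20 µM; growth read once vehicle control cultures reached saturation at 30 °C; 1 = growth at the plate median or of vehicle wells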
Conditions: growth OD

Measured: normalized growth

S=P(N1CC1)(N1CC1)N1CC1
inactive: S. cerevisiae deletion strains, locus YKL009W, strain mrt4, stronger effect = lower value 0.99 | S. cerevisiae deletion strains, locus YKL068W, stronger effect = lower value 1.01 | S. cerevisiae deletion strains, locus YKL085W, strain MDH1 (second series), stronger effect = lower value 0.997 | S. cerevisiae deletion strains, locus YKL085W, strain MDH1, stronger effect = lower value 0.997 | S. cerevisiae deletion strains, locus YKL160W, strain elf1, stronger effect = lower value 1.01 | S. cerevisiae deletion strains, locus YKL190W, strain CNB1, stronger effect = lower value 1 | S. cerevisiae deletion strains, locus YKR001C, strain vps1, stronger effect = lower value 0.994 | S. cerevisiae deletion strains, locus YKR026C, strain gcn3, stronger effect = lower value 0.976 | S. cerevisiae deletion strains, locus YKR091W, strain srl3, stronger effect = lower value 1 | S. cerevisiae deletion strains, locus YLL001W, strain dnm1, stronger effect = lower value 1 | S. cerevisiae deletion strains, locus YLL026W, stronger effect = lower value 1 | S. cerevisiae deletion strains, locus YLL041C, strain sdh2, stronger effect = lower value 1.01 | S. cerevisiae deletion strains, locus YLR027C, strain aat2, stronger effect = lower value 1.01 | S. cerevisiae deletion strains, locus YLR039C, strain RIC1, stronger effect = lower value 1.03 | S. cerevisiae deletion strains, locus YLR058C, strain SHM2, stronger effect = lower value 1.01 | S. cerevisiae deletion strains, locus YLR102C, strain apc9, stronger effect = lower value 1.01 | S. cerevisiae deletion strains, locus YLR113W, strain HOG1, stronger effect = lower value 0.995 | S. cerevisiae deletion strains, locus YLR221C, strain rsa3, stronger effect = lower value 0.996 | S. cerevisiae deletion strains, locus YLR258W, strain gsy2, stronger effect = lower value 1.01 | S. cerevisiae deletion strains, locus YLR262C, strain YPT6 (second series), stronger effect = lower value 1.02 | S. cerevisiae deletion strains, locus YLR262C, strain YPT6, stronger effect = lower value 1.02 | S. cerevisiae deletion strains, locus YLR268W, strain sec22, stronger effect = lower value 0.989 | S. cerevisiae deletion strains, locus YLR320W, strain mms22, stronger effect = lower value 0.994 | S. cerevisiae deletion strains, locus YLR330W, strain CHS5, stronger effect = lower value 1.01 | S. cerevisiae deletion strains, locus YLR342W, strain FKS1 (second series), stronger effect = lower value 1.03 | S. cerevisiae deletion strains, locus YLR342W, strain FKS1, stronger effect = lower value 1.01 | S. cerevisiae deletion strains, locus YLR357W, strain rsc2, stronger effect = lower value 1.03 | S. cerevisiae deletion strains, locus YLR370C, strain arc18, stronger effect = lower value 1.01 | S. cerevisiae deletion strains, locus YLR371W, strain rom2, stronger effect = lower value 1.01 | S. cerevisiae deletion strains, locus YLR384C, strain iki3, stronger effect = lower value 0.994 | S. cerevisiae deletion strains, locus YLR418C, strain cdc73, stronger effect = lower value 0.977 | S. cerevisiae deletion strains, locus YML016C, strain PPZ1, stronger effect = lower value 1 | S. cerevisiae deletion strains, locus YML032C, strain rad52, stronger effect = lower value 1 | S. cerevisiae deletion strains, locus YML120C, strain ndi1, stronger effect = lower value 1.01 | S. cerevisiae deletion strains, locus YML124C, strain tub3, stronger effect = lower value 1 | S. cerevisiae deletion strains, locus YMR058W, strain fet3, stronger effect = lower value 1.02 | S. cerevisiae deletion strains, locus YMR078C, strain ctf18, stronger effect = lower value 1 | S. cerevisiae deletion strains, locus YMR125W, strain sto1, stronger effect = lower value 1 | S. cerevisiae deletion strains, locus YMR129W, stronger effect = lower value 1.01 | S. cerevisiae deletion strains, locus YMR205C, strain PFK2, stronger effect = lower value 1.01 | S. cerevisiae deletion strains, locus YMR223W, strain ubp8, stronger effect = lower value 1 | S. cerevisiae deletion strains, locus YMR231W, strain pep5, stronger effect = lower value 0.993 | S. cerevisiae deletion strains, locus YMR263W, strain SAP30, stronger effect = lower value 1.02 | S. cerevisiae deletion strains, locus YMR307W, strain GAS1, stronger effect = lower value 1.04 | S. cerevisiae deletion strains, locus YNL067W, strain RPL9B, stronger effect = lower value 1.01 | S. cerevisiae deletion strains, locus YNL071W, strain lat1, stronger effect = lower value 1.02 | S. cerevisiae deletion strains, locus YNL128W, strain TEP1, stronger effect = lower value 1.01 | S. cerevisiae deletion strains, locus YNL153C, strain GIM3, stronger effect = lower value 0.997 | S. cerevisiae deletion strains, locus YNL183C, strain NPR1, stronger effect = lower value 0.932 | S. cerevisiae deletion strains, locus YNL209W, strain ssb2, stronger effect = lower value 1.02 | S. cerevisiae deletion strains, locus YNL233W, strain BNI4, stronger effect = lower value 0.998 | S. cerevisiae deletion strains, locus YNL248C, strain rpa49, stronger effect = lower value 0.999 | S. cerevisiae deletion strains, locus YNL250W, strain rad50, stronger effect = lower value 0.995 | S. cerevisiae deletion strains, locus YNL271C, strain bni1, stronger effect = lower value 1.01 | S. cerevisiae deletion strains, locus YNL298W, strain CLA4, stronger effect = lower value 1.02 | S. cerevisiae deletion strains, locus YNL307C, strain MCK1, stronger effect = lower value 1.01 | S. cerevisiae deletion strains, locus YNL322C, strain KRE1 (second series), stronger effect = lower value 1.01 | S. cerevisiae deletion strains, locus YNL322C, strain KRE1, stronger effect = lower value 1.01 | S. cerevisiae deletion strains, locus YNR049C, strain mso1, stronger effect = lower value 1.01 | S. cerevisiae deletion strains, locus YNR052C, strain pop2, stronger effect = lower value 1 | S. cerevisiae deletion strains, locus YOL006C, strain TOP1, stronger effect = lower value 1.04 | S. cerevisiae deletion strains, locus YOL012C, strain htz1 0.982 | S. cerevisiae deletion strains, locus YOL147C, strain pex11, stronger effect = lower value 1.04 | S. cerevisiae deletion strains, locus YOR001W, strain rrp6, stronger effect = lower value 1.01 | S. cerevisiae deletion strains, locus YOR061W, strain CKA2, stronger effect = lower value 1.01 | S. cerevisiae deletion strains, locus YOR069W, strain VPS5, stronger effect = lower value 0.992 | S. cerevisiae deletion strains, locus YOR070C, strain gyp1, stronger effect = lower value 1.01 | S. cerevisiae deletion strains, locus YOR080W, strain dia2, stronger effect = lower value 1 | S. cerevisiae deletion strains, locus YOR083W, strain WHI5, stronger effect = lower value 0.997 | S. cerevisiae deletion strains, locus YOR106W, strain vam3, stronger effect = lower value 0.997 | S. cerevisiae deletion strains, locus YOR136W, strain idh2, stronger effect = lower value 1 | S. cerevisiae deletion strains, locus YOR144C, strain elg1, stronger effect = lower value 1.01 | S. cerevisiae deletion strains, locus YOR184W, strain ser1, stronger effect = lower value 1.01 | S. cerevisiae deletion strains, locus YOR231W, strain MKK1, stronger effect = lower value 1 | S. cerevisiae deletion strains, locus YOR265W, strain rbl2, stronger effect = lower value 1.01 | S. cerevisiae deletion strains, locus YOR270C, strain vph1, stronger effect = lower value 1.01 | S. cerevisiae deletion strains, locus YOR290C, strain snf2, stronger effect = lower value 1.01 | S. cerevisiae deletion strains, locus YOR316C, strain cot1, stronger effect = lower value 1 | S. cerevisiae deletion strains, locus YPL051W, strain arl3, stronger effect = lower value 1.01 | S. cerevisiae deletion strains, locus YPL055C, strain LGE1, stronger effect = lower value 0.989 | S. cerevisiae deletion strains, locus YPL078C, strain atp4, stronger effect = lower value 1.01 | S. cerevisiae deletion strains, locus YPL106C, strain sse1, stronger effect = lower value 1.02 | S. cerevisiae deletion strains, locus YPL240C, strain hsp82, stronger effect = lower value 0.996 | S. cerevisiae deletion strains, locus YPL241C, strain CIN2, stronger effect = lower value 0.991 | S. cerevisiae deletion strains, locus YPL256C, strain CLN2, stronger effect = lower value 0.991 | S. cerevisiae deletion strains, locus YPR119W, strain clb2, stronger effect = lower value 1.01 | S. cerevisiae deletion strains, locus YPR141C, strain kar3, stronger effect = lower value 0.996 | S. cerevisiae deletion strains, locus YPR163C, strain tif3, stronger effect = lower value 1 | S. cerevisiae deletion strains, locus YPR167C, strain met16, stronger effect = lower value 0.992 | S. cerevisiae deletion strains, strain wtn01, stronger effect = lower value 0.983 | S. cerevisiae strains, strain wild type, stronger effect = lower value 1.01
